From PubChem BioAssay (NCATS) come the findings set out here.

Records with an inconclusive call do not appear. Values without a mark were called inactive. The call rests on the fitted dose curve; in most records, active means well fitted inhibition curve with a large enough effect; inconclusive means small, poorly fitted or top-dose-only effect; inactive means flat fitted curve, though single readings scatter.
On the % scale 0 is the no-effect control and ±100 the full control effect.

Chain of Calcium and integrin-binding protein 1 (Homo sapiens) (Q99828 whole entry, looked up): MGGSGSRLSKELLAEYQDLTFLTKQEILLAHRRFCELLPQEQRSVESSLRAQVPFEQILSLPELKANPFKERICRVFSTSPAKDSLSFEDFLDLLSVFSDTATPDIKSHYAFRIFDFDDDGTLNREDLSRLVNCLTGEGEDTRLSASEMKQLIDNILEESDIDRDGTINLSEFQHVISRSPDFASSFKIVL

This assay addresses Calcium and integrin-binding protein 1 (Homo sapiens) (UniProt Q99828). Nature of the assay: Primary qHTS for Identification of Calcium Integrin Binding Protein 1 (CIB1) Competitor (AID 1508620).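 Further: GST tagged CIB1 binding a fluorescein labelled alphaIIb integrin peptide tracer; top concentration of the series differs between compounds.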 To be noted: CIB1-GST / FITC-alphaIIb peptide fluorescence polarization; series mostly up to 114 µM; activity change, negative = inhibition: at the top concentration. In outline:
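Fluorescence polarization competition: CIB1-GST (1 uM final) preincubated with compound 15 min at room temperature, then FITC-labeled alphaIIb peptide (100 nM final) added for another 15 min. Polarization read at Ex 480/Em 540.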
As for `COc1ccc(S(=O)(=O)N2CCN(C(=O)C3COc4ccccc4O3)CC2)cc1` (stereo unspecified), the “activity change, negative = inhibition” value is 3.19%. In the case of `Fc1ccc(-c2ccc(CNc3nc(-c4ccccc4C(F)(F)F)nc4ccccc34)cc2)cc1C(F)(F)F` it was -8.26%; in that of `Cc1ccc(C2=NN(CC(=O)N(C)C(C)c3ccco3)C(=O)C2)cc1` (stereo unspecified), -9.98%; in that of `O=C(Nc1nnc(-c2ccncc2)s1)Nc1ccc(Cl)cc1F`, 4.95%.

For `O=S(=O)(c1ccccc1)N1CCN(c2nccc(-c3cccs3)n2)CC1`, the “activity change, negative = inhibition” value is 1.8%. Then `COc1ccc(-c2nc3ccccc3c(=O)n2Cc2ccco2)cc1COc1c(C)cccc1C`, with 1.13%.

For the compound `CC1(C)CC2CC(C)(CN2S(=O)(=O)c2ccc(C(=O)Nc3ccc(Cl)cc3)cc2)C1` (stereo unspecified), the “activity change, negative = inhibition” value is 8.09%. For the compound `CCCCN(C)C(=O)Cn1nc(-c2ccc(C(C)(C)C)cc2)ccc1=O`, the “activity change, negative = inhibition” value is -3.13%. Then `O=C(Cc1ccc(Cl)c(Cl)c1)Nc1ccc([S+](=O)([O-])Nc2ccc([N+](=O)[O-])cc2)cc1`, with -12.3%; and `COc1cccc(CNc2ccc(S(=O)(=O)Nc3ccc(-c4ccccc4)cc3)cc2)c1O`, with -1.31%; and `Cc1cnc(-c2ccccc2C(C)C)nc1NCc1ccc(-c2ccnc(C(F)(F)F)c2)cc1`, with 3.21%.

`COc1cccc(C2c3c(ncn(-c4ccccc4Cl)c3=N)Oc3ccc4ccccc4c32)c1` (stereo unspecified): the “activity change, negative = inhibition” value is 3.56%.

Regarding `Clc1ccc(CSc2nc3ncc(Br)cc3[nH]2)cc1`, the “activity change, negative = inhibition” value was 1.11%. Then `Cc1ccc(S(=O)(=O)Nc2ccccc2C(=O)Nc2ccc(-c3ccccc3)cn2)cc1`, with -3.61%; and `Cc1cc(C(=O)Nc2ccc(NC(=O)Cc3ccc(Cl)c(Cl)c3)cc2)no1`, with 5.17%; and `O=C1CCCC2=C1C(c1[nH]ncc1Cl)NC(=NCc1ccncc1)N2` (stereo unspecified), with -4.89%.
